Laboratory results reported in ChEMBL document CHEMBL1961873, “Compounds: GSK PKIS; Assays: Nanosyn kinase panel” (2012).

Legend:
[1] = target: T1, Ephrin type-B receptor 2 (Homo sapiens) (UniProt P29323); conditions: at 1 µM
T1 sequence (whole entry): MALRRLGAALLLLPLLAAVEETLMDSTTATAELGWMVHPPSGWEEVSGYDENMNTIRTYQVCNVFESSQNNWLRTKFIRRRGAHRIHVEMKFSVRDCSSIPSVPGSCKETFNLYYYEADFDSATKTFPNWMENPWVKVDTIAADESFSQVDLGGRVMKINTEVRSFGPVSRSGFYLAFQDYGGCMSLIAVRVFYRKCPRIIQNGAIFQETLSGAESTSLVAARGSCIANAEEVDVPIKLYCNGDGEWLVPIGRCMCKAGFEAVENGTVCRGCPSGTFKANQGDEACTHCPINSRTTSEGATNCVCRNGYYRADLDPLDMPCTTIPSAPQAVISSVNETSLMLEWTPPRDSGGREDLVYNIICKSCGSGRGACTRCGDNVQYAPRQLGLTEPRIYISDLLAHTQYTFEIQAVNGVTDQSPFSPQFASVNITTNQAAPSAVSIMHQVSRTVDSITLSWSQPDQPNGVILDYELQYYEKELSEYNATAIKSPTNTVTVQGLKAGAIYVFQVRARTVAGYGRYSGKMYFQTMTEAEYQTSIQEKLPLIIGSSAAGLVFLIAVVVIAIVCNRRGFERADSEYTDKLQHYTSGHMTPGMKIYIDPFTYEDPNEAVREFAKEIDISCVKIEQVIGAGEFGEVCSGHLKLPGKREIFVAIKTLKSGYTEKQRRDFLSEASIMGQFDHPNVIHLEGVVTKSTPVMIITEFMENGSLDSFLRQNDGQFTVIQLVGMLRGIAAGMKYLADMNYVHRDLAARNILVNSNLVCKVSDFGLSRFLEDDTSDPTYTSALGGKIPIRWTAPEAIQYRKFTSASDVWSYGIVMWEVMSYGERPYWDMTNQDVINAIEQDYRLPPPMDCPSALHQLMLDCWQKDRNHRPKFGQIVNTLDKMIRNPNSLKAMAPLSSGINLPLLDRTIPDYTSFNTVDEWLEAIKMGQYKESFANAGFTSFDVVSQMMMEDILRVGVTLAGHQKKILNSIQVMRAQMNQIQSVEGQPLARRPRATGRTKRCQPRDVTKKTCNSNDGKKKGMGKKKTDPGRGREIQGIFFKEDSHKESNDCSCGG

[2] = target: T2, Ephrin type-B receptor 3 (Homo sapiens) (UniProt P54753); conditions: at 0.1 µM
T2 sequence (whole entry): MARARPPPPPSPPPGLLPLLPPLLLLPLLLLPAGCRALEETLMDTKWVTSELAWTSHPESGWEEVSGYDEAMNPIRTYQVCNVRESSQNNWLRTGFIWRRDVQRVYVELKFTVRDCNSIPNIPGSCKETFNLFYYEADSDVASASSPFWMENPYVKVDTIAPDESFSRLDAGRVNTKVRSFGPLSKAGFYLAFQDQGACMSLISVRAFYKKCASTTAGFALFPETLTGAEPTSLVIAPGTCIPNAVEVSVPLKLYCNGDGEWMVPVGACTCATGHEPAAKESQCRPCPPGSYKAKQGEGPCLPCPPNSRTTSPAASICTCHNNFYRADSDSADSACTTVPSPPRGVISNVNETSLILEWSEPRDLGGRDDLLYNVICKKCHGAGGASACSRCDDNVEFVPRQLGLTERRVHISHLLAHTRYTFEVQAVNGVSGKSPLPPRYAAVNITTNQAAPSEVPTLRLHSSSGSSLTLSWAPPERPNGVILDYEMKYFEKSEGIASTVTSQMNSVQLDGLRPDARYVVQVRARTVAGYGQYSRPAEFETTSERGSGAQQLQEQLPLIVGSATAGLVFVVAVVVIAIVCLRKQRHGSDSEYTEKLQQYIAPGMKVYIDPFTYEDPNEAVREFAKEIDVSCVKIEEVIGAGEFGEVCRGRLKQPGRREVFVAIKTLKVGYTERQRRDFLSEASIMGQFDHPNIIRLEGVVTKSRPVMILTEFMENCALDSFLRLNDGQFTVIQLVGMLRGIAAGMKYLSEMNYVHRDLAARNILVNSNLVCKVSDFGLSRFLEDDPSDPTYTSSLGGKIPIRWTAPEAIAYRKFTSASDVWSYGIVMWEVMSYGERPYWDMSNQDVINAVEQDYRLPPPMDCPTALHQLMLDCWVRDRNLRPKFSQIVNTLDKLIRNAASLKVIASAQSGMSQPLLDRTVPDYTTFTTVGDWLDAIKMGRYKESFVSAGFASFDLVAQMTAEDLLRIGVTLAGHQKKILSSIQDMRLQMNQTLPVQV

[3] = target: T2, Ephrin type-B receptor 3 (Homo sapiens); conditions: at 1 µM
[4] = target: T3, Ephrin type-B receptor 4 (Homo sapiens) (UniProt P54760); conditions: at 0.1 µM
T3 sequence (whole entry): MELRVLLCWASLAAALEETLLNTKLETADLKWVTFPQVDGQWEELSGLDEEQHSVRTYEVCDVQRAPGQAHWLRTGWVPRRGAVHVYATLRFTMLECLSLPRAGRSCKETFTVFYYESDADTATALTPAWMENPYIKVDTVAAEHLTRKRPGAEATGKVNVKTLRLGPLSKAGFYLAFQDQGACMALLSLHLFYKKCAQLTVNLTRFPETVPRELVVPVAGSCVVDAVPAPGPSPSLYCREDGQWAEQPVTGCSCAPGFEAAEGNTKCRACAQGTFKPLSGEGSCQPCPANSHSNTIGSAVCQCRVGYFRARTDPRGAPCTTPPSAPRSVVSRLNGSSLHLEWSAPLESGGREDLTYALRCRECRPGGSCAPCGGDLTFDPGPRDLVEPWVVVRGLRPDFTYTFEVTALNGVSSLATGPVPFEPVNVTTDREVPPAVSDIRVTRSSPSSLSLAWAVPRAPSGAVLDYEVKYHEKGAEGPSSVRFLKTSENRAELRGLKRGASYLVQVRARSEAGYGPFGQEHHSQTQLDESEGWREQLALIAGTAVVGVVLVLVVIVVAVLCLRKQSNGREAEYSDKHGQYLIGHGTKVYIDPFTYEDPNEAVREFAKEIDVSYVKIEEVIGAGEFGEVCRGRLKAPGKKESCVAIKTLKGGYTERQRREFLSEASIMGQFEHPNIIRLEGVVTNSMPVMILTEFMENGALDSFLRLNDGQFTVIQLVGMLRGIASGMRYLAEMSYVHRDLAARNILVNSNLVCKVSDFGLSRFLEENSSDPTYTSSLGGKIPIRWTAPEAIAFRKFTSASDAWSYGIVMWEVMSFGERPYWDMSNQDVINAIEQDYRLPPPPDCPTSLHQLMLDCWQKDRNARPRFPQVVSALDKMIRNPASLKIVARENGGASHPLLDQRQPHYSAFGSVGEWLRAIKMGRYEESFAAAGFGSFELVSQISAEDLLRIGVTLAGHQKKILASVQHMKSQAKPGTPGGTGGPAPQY

[5] = target: T3, Ephrin type-B receptor 4 (Homo sapiens); conditions: at 1 µM
[6] = target: Receptor tyrosine-protein kinase erbB-2 (Homo sapiens) (UniProt P04626); conditions: at 0.1 µM
Sequence of Receptor tyrosine-protein kinase erbB-2 (Homo sapiens) (P04626 whole entry): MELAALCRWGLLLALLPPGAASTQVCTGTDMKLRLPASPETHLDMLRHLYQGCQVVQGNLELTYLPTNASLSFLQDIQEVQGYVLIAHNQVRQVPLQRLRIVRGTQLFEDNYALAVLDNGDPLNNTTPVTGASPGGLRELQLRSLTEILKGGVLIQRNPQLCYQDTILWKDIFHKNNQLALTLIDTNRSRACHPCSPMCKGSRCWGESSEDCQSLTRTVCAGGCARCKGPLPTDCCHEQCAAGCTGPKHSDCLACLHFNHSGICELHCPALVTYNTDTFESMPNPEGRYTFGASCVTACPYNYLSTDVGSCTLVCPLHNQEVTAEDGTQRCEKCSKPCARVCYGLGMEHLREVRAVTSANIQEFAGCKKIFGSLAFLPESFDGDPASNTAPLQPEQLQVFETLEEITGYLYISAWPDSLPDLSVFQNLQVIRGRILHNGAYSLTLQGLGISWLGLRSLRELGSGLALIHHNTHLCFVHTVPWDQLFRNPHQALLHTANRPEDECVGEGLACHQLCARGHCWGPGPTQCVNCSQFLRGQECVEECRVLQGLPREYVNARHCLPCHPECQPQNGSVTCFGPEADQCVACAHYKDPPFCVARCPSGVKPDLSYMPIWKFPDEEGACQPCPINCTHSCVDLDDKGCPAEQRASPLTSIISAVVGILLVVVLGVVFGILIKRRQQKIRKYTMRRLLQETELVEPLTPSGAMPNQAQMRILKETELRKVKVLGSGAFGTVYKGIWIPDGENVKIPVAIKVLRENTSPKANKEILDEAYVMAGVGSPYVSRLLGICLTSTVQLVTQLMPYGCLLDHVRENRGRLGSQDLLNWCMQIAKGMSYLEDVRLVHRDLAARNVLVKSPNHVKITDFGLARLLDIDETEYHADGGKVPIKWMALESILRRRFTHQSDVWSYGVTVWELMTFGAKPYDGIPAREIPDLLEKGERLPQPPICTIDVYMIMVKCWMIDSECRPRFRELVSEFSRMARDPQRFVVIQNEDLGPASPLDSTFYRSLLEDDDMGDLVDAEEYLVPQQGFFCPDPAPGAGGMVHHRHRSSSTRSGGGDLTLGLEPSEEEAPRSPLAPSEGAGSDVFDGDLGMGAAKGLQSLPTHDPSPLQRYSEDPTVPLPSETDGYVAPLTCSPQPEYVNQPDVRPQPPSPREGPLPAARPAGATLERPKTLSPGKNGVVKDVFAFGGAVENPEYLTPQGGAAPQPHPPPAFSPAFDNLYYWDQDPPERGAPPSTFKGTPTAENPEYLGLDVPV

[7] = target: Receptor tyrosine-protein kinase erbB-2 (Homo sapiens) (UniProt P04626); conditions: at 1 µM
[8] = target: Receptor tyrosine-protein kinase erbB-4 (Homo sapiens) (UniProt Q15303); conditions: at 0.1 µM
Sequence of Receptor tyrosine-protein kinase erbB-4 (Homo sapiens) (Q15303 whole entry): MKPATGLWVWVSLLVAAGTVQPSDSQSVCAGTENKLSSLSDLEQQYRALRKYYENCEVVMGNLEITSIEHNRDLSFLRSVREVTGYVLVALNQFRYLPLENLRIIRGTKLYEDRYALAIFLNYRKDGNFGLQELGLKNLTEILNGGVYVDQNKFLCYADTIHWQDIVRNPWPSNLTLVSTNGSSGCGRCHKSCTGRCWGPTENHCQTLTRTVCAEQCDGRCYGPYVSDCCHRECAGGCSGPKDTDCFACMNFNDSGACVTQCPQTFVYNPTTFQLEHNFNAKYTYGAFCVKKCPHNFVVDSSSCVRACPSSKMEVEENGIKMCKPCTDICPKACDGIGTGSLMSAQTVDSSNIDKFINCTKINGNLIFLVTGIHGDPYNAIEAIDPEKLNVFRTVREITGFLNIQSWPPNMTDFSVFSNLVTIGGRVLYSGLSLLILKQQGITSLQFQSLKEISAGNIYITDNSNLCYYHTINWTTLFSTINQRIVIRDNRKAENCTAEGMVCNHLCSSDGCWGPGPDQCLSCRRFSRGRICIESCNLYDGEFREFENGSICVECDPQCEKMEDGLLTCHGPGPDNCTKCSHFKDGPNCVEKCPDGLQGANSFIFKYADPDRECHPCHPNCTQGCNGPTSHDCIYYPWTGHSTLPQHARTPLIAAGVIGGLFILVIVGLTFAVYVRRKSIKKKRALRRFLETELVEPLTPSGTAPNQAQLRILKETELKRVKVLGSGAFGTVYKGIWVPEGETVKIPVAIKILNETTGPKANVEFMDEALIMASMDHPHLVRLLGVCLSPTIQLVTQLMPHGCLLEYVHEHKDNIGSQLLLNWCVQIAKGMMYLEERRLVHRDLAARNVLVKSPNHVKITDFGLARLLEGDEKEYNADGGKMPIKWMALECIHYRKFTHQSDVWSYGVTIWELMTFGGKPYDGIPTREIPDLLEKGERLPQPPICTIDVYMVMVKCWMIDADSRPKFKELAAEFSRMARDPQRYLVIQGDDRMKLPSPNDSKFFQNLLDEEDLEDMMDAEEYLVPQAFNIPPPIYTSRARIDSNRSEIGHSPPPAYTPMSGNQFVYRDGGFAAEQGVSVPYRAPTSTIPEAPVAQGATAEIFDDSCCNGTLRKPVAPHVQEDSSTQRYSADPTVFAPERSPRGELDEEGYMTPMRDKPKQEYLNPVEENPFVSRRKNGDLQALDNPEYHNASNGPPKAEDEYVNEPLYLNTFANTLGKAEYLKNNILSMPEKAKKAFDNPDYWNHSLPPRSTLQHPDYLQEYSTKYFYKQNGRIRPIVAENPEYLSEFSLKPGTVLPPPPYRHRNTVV

[9] = target: Receptor tyrosine-protein kinase erbB-4 (Homo sapiens) (UniProt Q15303); conditions: at 1 µM
[10] = target: Tyrosine-protein kinase Fer (Homo sapiens) (UniProt P16591); conditions: at 0.1 µM
[11] = target: Tyrosine-protein kinase Fer (Homo sapiens) (UniProt P16591); conditions: at 1 µM
[12] = target: Tyrosine-protein kinase Fes/Fps (Homo sapiens) (UniProt P07332); conditions: at 0.1 µM
Sequence of Tyrosine-protein kinase Fes/Fps (Homo sapiens) (P07332 whole entry): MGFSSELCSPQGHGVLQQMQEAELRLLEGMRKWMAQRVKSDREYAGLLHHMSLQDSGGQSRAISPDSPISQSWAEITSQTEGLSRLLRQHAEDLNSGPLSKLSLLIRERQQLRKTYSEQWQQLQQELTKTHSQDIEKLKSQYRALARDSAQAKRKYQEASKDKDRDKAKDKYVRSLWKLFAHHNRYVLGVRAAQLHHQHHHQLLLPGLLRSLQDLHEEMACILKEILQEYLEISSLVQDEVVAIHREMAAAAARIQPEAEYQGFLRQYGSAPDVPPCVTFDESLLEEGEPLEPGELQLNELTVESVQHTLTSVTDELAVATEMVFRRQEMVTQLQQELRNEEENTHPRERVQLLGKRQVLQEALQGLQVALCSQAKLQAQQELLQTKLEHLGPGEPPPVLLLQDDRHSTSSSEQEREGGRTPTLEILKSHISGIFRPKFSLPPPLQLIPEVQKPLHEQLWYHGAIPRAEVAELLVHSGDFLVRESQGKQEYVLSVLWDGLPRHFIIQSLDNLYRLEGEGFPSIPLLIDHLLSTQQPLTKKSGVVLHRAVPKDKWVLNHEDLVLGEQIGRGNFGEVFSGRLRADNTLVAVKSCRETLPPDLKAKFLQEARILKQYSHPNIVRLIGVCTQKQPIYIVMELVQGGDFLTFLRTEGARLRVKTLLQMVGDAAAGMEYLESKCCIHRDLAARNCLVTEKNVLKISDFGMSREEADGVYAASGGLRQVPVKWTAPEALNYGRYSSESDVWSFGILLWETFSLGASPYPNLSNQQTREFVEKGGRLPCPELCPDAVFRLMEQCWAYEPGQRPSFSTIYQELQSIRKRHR

[13] = target: Tyrosine-protein kinase Fes/Fps (Homo sapiens) (UniProt P07332); conditions: at 1 µM
[14] = target: Fibroblast growth factor receptor 1 (Homo sapiens) (UniProt P11362); conditions: at 0.1 µM
[15] = target: Fibroblast growth factor receptor 1 (Homo sapiens) (UniProt P11362); conditions: at 1 µM
[16] = target: Fibroblast growth factor receptor 2 (Homo sapiens) (UniProt P21802); conditions: at 0.1 µM
[17] = target: Fibroblast growth factor receptor 2 (Homo sapiens) (UniProt P21802); conditions: at 1 µM
[18] = target: Fibroblast growth factor receptor 3 (Homo sapiens) (UniProt P22607); conditions: at 0.1 µM
Sequence of Fibroblast growth factor receptor 3 (Homo sapiens) (P22607 23-806 limits assumed): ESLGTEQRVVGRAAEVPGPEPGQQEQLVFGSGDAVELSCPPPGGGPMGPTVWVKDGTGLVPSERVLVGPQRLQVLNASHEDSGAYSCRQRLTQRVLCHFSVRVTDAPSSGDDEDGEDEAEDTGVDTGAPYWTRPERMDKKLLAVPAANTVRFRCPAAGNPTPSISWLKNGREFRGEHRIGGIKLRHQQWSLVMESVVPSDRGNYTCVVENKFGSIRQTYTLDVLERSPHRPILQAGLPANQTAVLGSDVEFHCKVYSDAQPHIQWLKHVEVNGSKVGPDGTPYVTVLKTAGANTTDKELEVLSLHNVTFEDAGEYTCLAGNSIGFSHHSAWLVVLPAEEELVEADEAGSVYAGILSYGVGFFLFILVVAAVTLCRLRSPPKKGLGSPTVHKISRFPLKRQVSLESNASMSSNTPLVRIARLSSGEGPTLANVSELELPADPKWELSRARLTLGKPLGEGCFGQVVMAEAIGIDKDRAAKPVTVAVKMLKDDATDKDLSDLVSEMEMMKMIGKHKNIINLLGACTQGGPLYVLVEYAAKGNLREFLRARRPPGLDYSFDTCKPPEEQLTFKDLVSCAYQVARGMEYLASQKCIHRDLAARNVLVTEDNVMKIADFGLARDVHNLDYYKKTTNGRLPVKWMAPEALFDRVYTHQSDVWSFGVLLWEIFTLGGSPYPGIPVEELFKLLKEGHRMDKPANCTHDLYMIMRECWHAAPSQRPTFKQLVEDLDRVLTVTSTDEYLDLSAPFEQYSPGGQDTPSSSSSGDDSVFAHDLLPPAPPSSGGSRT

[19] = target: Fibroblast growth factor receptor 3 (Homo sapiens) (UniProt P22607); conditions: at 1 µM
[20] = target: Fibroblast growth factor receptor 4 (Homo sapiens) (UniProt P22455); conditions: at 0.1 µM;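 note: values are mean percent inhibition of FGFR4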
Sequence of Fibroblast growth factor receptor 4 (Homo sapiens) (P22455 22-802 limits assumed): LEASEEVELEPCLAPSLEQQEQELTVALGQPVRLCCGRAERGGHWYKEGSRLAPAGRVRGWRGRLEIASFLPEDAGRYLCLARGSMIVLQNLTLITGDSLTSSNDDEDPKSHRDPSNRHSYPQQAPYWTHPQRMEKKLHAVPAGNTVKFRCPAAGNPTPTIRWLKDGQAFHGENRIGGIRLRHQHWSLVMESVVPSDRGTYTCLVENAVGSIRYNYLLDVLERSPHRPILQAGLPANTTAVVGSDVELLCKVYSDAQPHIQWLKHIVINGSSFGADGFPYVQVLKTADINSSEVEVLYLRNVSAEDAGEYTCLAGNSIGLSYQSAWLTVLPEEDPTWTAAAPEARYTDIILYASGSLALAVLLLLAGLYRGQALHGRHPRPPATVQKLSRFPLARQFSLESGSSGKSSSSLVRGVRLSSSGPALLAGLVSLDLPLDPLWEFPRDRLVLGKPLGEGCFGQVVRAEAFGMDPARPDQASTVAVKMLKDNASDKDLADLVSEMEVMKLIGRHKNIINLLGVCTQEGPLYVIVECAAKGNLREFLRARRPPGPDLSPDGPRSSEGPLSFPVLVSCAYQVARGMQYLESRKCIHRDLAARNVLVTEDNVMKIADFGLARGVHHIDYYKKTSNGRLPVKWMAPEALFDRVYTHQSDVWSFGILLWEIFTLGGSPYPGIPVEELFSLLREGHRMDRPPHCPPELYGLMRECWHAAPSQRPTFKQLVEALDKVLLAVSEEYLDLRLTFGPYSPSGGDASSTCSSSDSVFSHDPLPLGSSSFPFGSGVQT

| Structure (SMILES) | inhibition [1] | inhibition [2] | inhibition [3] | inhibition [4] | inhibition [5] | inhibition [6] | inhibition [7] | inhibition [8] | inhibition [9] | inhibition [10] | inhibition [11] | inhibition [12] | inhibition [13] | inhibition [14] | inhibition [15] | inhibition [16] | inhibition [17] | inhibition [18] | inhibition [19] | inhibition [20] |
| --- | --- | --- | --- | --- | --- | --- | --- | --- | --- | --- | --- | --- | --- | --- | --- | --- | --- | --- | --- | --- |
| CS(=O)(=O)CCNCc1ccc(-c2ccc3ncnc(Nc4ccc(OCc5cccc(F)c5)c(C(F)(F)F)c4)c3c2)o1 | 4.49% | 6.25% | 3.96% | 2.87% | 0.47% | 3.41% | 7.46% | 8.49% | 16.9% | 4.27% | 1.93% | 2.48% | 2.85% | -1.13% | 2.33% | 3.18% | 4.51% | 4.79% | 3.38% |  |
| NC(=O)c1ccc(-c2nc(-c3ccccn3)c(-c3ccc4c(c3)OCO4)[nH]2)cc1 | 6.48% | 4.63% | 1.89% | 3.74% | 1.95% | 2.99% | 0.42% | 7.53% | 11.4% | 1.79% | 6.64% | 1.52% | 2.16% | -0.93% | 2.26% | 0.95% | 1.31% | 2.79% | 1.9% | 4.19% |
| CC1=C(C(=O)Nc2ccc3[nH]ncc3c2)C(c2ccc(Cl)c(Cl)c2)CC(=O)N1 (centres undefined) | 12.5% | 3.28% | 2.88% | 1.18% | 1.59% | 0.3% | 0.63% | 8.29% | 17.8% | 1.45% | 1.24% | 1.63% | 2.35% | 0.69% | 8.25% | 0.22% | 20.4% | 2.17% | 14.1% | 1.31% |
| CC1=C(C(=O)Nc2ccc3[nH]ncc3c2)C(c2ccc3ccccc3c2)CC(=O)N1 (centres undefined) | 8.42% | 4.2% | 4.54% | 3.21% | 3.76% | 0.89% | 2.88% | 12.7% | 39.6% | 2.1% | 7.14% | 1.76% | 2.99% | 1.46% | 13.2% | 5.6% | 31.6% | 9.54% | 22.8% | 0.62% |
| Nc1ncnc2occ(-c3ccc(NC(=O)Nc4cc(C(F)(F)F)cc(C(F)(F)F)c4)cc3)c12 | 68.2% | 6.66% | 27.9% | 9.24% | 41.4% | -1.28% | -3.43% | 9.75% | 5.89% | 1.71% | 22% | 1.31% | 4.84% | 9.08% | 43.7% | 23.3% | 68.8% | 10.8% | 52.8% | 3.02% |
| Nc1nc(-c2ccc3c(c2)C(=Cc2cc(Br)c(O)c(Br)c2)C(=O)N3)cs1 | -1.17% | -1.61% | -4.71% | -0.3% | -2.45% | -4.27% | 2.84% | -6.34% | -0.4% | 5.18% | 3.05% | -2.93% | -3.65% | -5.75% | -1.36% | -1.12% | 1.88% | -0.11% | 1.45% | -4.66% |
